The record followed here is PubChem BioAssay (EPA / NIEHS).

Where “and” joins values, the source holds several entries; their conditions need not be identical. Equal entries are not always repeated. Records with an inconclusive call do not appear. Some compounds were tested as several samples or in several runs, with calls that do not always agree. Calls of active or inactive are those of the source. How the source made its calls: active means hit-call score of the fitted dose curve at least 0.9, where 1 is the maximum; inconclusive means response in the unintended direction; inactive means score below 0.9.

rat Peripheral-type Benzodiazepine Receptor (PBR), Tspo (gene 24230), sequence (P16257 whole entry, looked up): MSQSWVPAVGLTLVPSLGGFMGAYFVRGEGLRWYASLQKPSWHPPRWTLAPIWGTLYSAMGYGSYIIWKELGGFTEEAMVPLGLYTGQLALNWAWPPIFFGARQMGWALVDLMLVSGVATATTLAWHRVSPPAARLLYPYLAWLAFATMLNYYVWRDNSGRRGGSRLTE
rat Gamma-Aminobutyric Acid Type A Receptor BDZ, alpha 6 site (GABARa6), Gabra6 (gene 29708), sequence (P30191 whole entry, looked up): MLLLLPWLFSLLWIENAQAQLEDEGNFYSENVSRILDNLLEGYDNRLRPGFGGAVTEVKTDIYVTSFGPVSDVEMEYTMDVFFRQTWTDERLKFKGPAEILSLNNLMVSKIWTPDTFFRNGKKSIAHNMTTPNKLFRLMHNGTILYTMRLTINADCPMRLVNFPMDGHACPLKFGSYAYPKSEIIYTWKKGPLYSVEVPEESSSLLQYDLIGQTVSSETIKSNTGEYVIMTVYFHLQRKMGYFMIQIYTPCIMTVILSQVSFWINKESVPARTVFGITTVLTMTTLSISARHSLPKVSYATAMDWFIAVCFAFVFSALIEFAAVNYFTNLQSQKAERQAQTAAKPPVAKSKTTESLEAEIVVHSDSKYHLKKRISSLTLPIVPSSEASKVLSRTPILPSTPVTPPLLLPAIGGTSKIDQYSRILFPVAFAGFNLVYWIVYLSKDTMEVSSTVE
human Androgen Receptor (AR), AR (gene 367), sequence (P10275 whole entry, looked up): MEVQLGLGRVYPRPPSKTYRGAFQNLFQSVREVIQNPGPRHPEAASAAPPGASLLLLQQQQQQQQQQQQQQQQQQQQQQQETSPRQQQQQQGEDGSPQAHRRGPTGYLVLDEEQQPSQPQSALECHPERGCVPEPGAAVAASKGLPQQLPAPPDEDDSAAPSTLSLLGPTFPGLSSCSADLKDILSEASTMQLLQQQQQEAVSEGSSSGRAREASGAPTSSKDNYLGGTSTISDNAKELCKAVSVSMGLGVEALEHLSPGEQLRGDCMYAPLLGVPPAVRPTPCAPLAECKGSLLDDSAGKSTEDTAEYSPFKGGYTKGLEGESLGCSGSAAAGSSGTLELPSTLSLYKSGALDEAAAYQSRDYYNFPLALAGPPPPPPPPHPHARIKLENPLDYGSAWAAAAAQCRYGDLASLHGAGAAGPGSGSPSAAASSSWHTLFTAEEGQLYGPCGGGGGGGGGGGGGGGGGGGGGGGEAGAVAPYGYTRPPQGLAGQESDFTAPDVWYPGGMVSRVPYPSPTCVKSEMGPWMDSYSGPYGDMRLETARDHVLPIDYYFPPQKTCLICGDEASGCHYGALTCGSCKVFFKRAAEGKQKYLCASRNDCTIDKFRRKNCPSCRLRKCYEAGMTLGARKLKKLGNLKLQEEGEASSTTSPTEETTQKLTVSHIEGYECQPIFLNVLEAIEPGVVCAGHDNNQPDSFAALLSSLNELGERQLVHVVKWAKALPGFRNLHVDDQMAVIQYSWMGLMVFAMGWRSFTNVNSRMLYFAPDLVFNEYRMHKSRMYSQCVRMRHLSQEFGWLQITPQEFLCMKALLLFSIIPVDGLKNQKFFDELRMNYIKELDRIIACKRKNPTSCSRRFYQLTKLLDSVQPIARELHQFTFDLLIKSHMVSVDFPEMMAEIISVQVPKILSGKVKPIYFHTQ

One assay addresses human Androgen Receptor (AR), AR (gene 367) (UniProt P10275). Briefly: NVS_NR_hAR: NovaScreen (NVS) Nuclear Receptor Binding Assay for human Androgen Receptor (AR) (AID 2283332). The method in brief:
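Radioligand competitive binding, scintillation read-out, in cell-free extract from LnCAP, measured 20 h after dosing. Screened first in duplicate at 25 uM, then concentration series for actives; activity fitted against DMSO.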
Take `N#CCCO`: the result was inactive.
For the compound `CCN(CC)C(=O)Cl`, the call was inactive.
For the compound `Cl/C=C\C[N+]12CN3CN(CN(C3)C1)C2`, the compound was classed as inactive.
The term AC50 denotes the concentration giving half of the maximal activity seen. Regarding `CC12CC1(C)C(=O)N(c1cc(Cl)cc(Cl)c1)C2=O` (stereo not given), the AC50 is 17.1 nM (active) and 355 nM (active).

The target in a further assay is rat Peripheral-type Benzodiazepine Receptor (PBR), Tspo (gene 24230) (UniProt P16257). Briefly: NVS_MP_rPBR: NovaScreen (NVS) Membrane Protein Assay for rat Peripheral-type Benzodiazepine Receptor (PBR) (AID 2283335). A digest of the protocol:
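Single-concentration duplicate screening at 25 uM preceded concentration-series retesting of actives. Binding of a specific radioligand to rat kidney membrane PBR was read by filtration radiodetection after 1 h, with plate-wise positive and negative controls.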
Turning to `Clc1ccc(C2(Cn3cncn3)CC(Br)CO2)c(Cl)c1` (stereo not given), the AC50 is 14.5 µM (active).
Regarding `O=[N+]([O-])c1ccc2c3c(cccc13)CC2`, the AC50 is 13.3 µM (active).
`CC(C)(C)CC(C)(C)c1ccc(O)cc1`: the result was inactive.
Same read-out and setting: under `CCOP(=S)(OCC)Oc1ccc(S(C)=O)cc1` (stereo not given) stands “inactive”; under `O=C1C2(Cl)C3(Cl)C4(Cl)C(Cl)(Cl)C5(Cl)C3(Cl)C1(Cl)C5(Cl)C24Cl` (stereo not given), “inactive”.
For `O=C(Cc1ccccc1)c1ccccc1`, the AC50 is 9.94 µM (active).
`Nc1cccc2ccccc12`: the call was inactive.
On to `CCNc1nc(NC(C)(C)C)nc(SC)n1`, for which the compound was called inactive.
With `Cn1sc(Cl)cc1=O`, the call was inactive.
Still for that read-out and setting: the entry for `Nc1ccc(-c2ccc(N)c(Cl)c2)cc1Cl` is “inactive”.
Regarding `C[C@@H]1C[C@@H]([C@H](O)CC2CC(=O)NC(=O)C2)C(=O)[C@@H](C)C1`, the AC50 is 33.3 µM (active) and the compound was classed as inactive.
In the case of `O=Cc1cccc(Oc2ccccc2)c1`, the compound was classed as inactive.
Turning to `CC12CC1(C)C(=O)N(c1cc(Cl)cc(Cl)c1)C2=O` (stereo not given), the AC50 was 6.63 µM (active) and 1.03 µM (active) and 850 nM (active).

Tested on in another assay: not listed separately
Briefly: NVS_IC_rCaBTZCHL: NovaScreen (NVS) Ion Channel Assay for Calcium Channel, Type L, Benzothiazepine Site (CaBTZCHL) (AID 2283337). A digest of the protocol:
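Rat cortical membrane preparation, cell-free. Radioligand displaced by test chemical; 1.5 h incubation; filtration, scintillation count. DMSO = negative control/baseline. Primary: duplicate, 25 uM; secondary: concentration series.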
Take `CCC(=O)C(CC(C)N(C)C)(c1ccccc1)c1ccccc1` (stereo not given): the AC50 was 1.16 µM (active).
Regarding `Cn1sc(Cl)cc1=O`, the result was inactive.
Still for that read-out and setting: under `O=Cc1cccc(Oc2ccccc2)c1` stands “inactive”.
In the case of `C=C(C)C(=O)[O][Sn]([CH2]CCC)([CH2]CCC)[CH2]CCC`, the AC50 was 12.8 µM (active).

The target of a further assay is rat Gamma-Aminobutyric Acid Type A Receptor BDZ, alpha 6 site (GABARa6), Gabra6 (gene 29708) (UniProt P30191). Briefly: NVS_LGIC_rGABARa6: NovaScreen (NVS) Ligand-Gated Ion Channel Assay for rat Gamma-Aminobutyric Acid Type A Receptor BDZ, alpha 6 site (GABARa6) (AID 2283339). The method in brief:
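Actives from a 25 uM duplicate screen were retested in concentration series (max 50 uM). Specific radioligand displacement from rat cerebellar membranes was counted by filter-based scintillation at 1 h; DMSO served as baseline.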
Consider `Cn1sc(Cl)cc1=O`, for which the outcome was inactive.
In the case of `CCC(=O)c1ccccc1`, the result was inactive.
In the case of `CN(C)N=O`, the compound was classed as inactive.
